Assay outcomes as filed in PubChem.
Most compounds without a hit are left out; they make up all but 9.3% or so of the library.
ELG1 genotox: inducers of genotoxicity in HEK293T ELG1-luciferase cells | 1.3% of 330,000 active | AID 504466 | Potency, µM (doses to about 46 µM), most hits filed as activators | HEK293T ELG1-luciferase reporter, luminescence, 16 h; note: nearly all actives have a fitted effect of over 60% in size
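Genotoxic stress is detected as increased luminescence from luciferase-tagged ELG1 in HEK293T cells, measured with ONE-Glo after a 16 hr treatment at 37 °C.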
Rab9 promoter act: activators of Rab9 promoter; Potency, µM (titrated, usually from 9.22 µM), usual class: activators; 2.8% of 320,000 active; Huh7 Rab9 promoter-luciferase reporter, luminescence, 24 h; AID 485297; note: nearly all actives have a fitted effect of over 60% in size
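Rab9 promoter-driven luciferase in stably transfected Huh7 cells; 1500 cells/well rested 2 h, exposed to compound in DMSO for 24 h at 37 °C, 5% CO2. Luminescence read 10 min after adding luciferase reagent at ambient temperature.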
FLuc modulator: inhibits or activates purified firefly luciferase, miR-21 counter-screen | P08659 | purified FLuc, Km substrates, luminescence inhibition | Potency, µM (top dose mostly 57.5 µM), actives largely listed as inhibitors | 6.9% of 360,000 active | AID 588342; note: nearly all actives have a fitted effect of over 55% in size
Target sequence (P08659 whole entry, looked up): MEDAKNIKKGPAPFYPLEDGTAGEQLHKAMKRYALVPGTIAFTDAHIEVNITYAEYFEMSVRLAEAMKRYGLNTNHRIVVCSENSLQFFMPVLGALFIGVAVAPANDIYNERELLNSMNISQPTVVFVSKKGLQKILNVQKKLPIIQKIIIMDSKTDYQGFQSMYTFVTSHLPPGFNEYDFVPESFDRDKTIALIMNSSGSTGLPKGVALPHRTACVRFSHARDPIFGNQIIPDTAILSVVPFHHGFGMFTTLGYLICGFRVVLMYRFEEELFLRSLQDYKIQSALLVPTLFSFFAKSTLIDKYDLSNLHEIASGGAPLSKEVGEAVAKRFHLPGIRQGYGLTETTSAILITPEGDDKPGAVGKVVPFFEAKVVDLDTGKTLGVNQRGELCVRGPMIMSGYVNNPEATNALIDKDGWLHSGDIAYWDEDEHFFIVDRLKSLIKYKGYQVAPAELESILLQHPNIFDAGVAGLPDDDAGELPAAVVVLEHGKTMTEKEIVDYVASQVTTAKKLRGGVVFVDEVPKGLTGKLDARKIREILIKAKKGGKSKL
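Purified P. pyralis luciferase, 10 nM final, with Km-level 10 uM D-luciferin and 10 uM ATP in 50 mM Tris acetate pH 7.5, 10 mM Mg acetate, 0.01% Tween-20, 0.05% BSA; 6-point qHTS titration about 60 µM downward; luminescence read.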
ELG1 DNA repair: inhibitors of ELG1-dependent DNA repair in HEK293T cells; HEK293T ELG1-luciferase reporter, luminescence, 16 h; DNA damage induced by 5-fluorouridine; Potency, µM (doses to about 46.1 µM), most hits filed as inhibitors; 2.3% of 330,000 active; AID 504467; note: nearly all actives have a fitted effect of over 55% in size
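Quantitative HTS, concentration-response format. 2,000 cells/well co-treated with 5-fluorouridine and compound, 16 hr in 5% CO2 at 37 °C; ONE-Glo luminescence read after 30 min.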
SMN2 splice up: enhancers of SMN2 splice variant expression; HEK293 SMN2-luciferase splicing reporter, luminescence, 30-36 h; Potency, µM (series often up to 46.1 µM), usual class: activators; 2.8% of 210,000 active; note: nearly all actives have a fitted effect of over 55% in size
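HEK293 cells carry an SMN2 minigene-luciferase reporter in which exon 7 inclusion puts luciferase in frame. Cells were seeded at 2000 cells/well, attached for 10-12 hours, then exposed to compounds for 30-36 hours at 37C before ONE-Glo luminescence.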
NPC1 prom act: activates the NPC1 promoter. Huh7 NPC1 promoter luciferase reporter, 24 h. Potency, µM (titrated, usually from 9.22 µM), hits mostly activators. 2.4% of 320,000 active. AID 485313; note: nearly all actives have a fitted effect of over 60% in size
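NPC1 promoter–luciferase Huh7 cells; 24 h compound; luminescence.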
A number is an active result; - = inactive; ? = inconclusive; . = no result given; [ ] = dose if it differs, or a comment. Calls come from the whole dose curve; as a rule, active = well fitted curve in the direction sought with a large enough effect; inconclusive = small, poorly fitted or top-dose-only effect, or another doubt; inactive = no such curve, though single readings can be large; an effect the other way counts as inactive or inconclusive.

SMILES | ELG1 genotox | Rab9 promoter act | FLuc modulator | ELG1 DNA repair | SMN2 splice up | NPC1 prom act
Cc1ccc(NC(=O)c2cc3c(-c4ccccc4)nn(-c4ccccc4)c3s2)cc1 | . | . | - | . | - | .
CC1CCCN(C(=O)C(=O)Nc2ccc3nc4n(c(=O)c3c2)CCCCC4)C1 (configuration not stated) | - | - | - | - | . | -
Cn1nc(C(=O)OCC(=O)Nc2ccc(C(N)=O)cc2)c2ccccc2c1=O | - | . | . | - | . | .
COc1ccccc1NC(=O)Cn1cc(C(=O)c2ccncc2)c(=O)c2cc(C)ccc21 | . | . | - | . | . | .
CCOC(=O)c1c(C)oc(NC(=O)COc2ccc(Cl)cc2C)c1C#N | - | - | ? | 21µM | - | -
N#Cc1c(N2CCCC2)nc(N)c2c(N)nc(N3CCCC3)cc12 | - | ? | ? | ? | 11µM | -
Cn1c(NCc2cccs2)nc2ccccc21 | 23µM | ? | ? | ? | 11µM | -
Cc1ccc(S(=O)(=O)CCC(=O)Nc2ccc(OC(F)(F)F)cc2)cc1 | . | . | - | . | . | .
Cc1ccc(C(=O)Nc2nc3ccc(S(C)(=O)=O)cc3s2)s1 | 16µM | 1.4µM | 2.4µM | ? | 11µM | 1.8µM
CCN(CCCNC(=O)Cn1ncc2c3ccccc3n(C)c2c1=O)c1cccc(C)c1 | . | . | - | . | - | .
COc1ccccc1C(=O)NCC(=O)Nc1ccc2c(c1)CCC2 | ? | - | 12µM | ? | . | ?
Cc1ccc(C)c(OCCC(=O)NCCc2ccc(S(N)(=O)=O)cc2)c1 | - | - | - | - | . | -
CCN(CC)S(=O)(=O)c1cccc(NC(=O)COC(=O)c2cc(C)oc2C)c1 | - | - | - | 21µM | - | -
C=CC[C@@H](CC(=O)N(CCO)Cc1ccccc1)C(=O)N[C@H](COC(=O)[C@@H](CC=C)CC(=O)OC(C)(C)C)Cc1c[nH]c2ccccc12 | - | . | . | 18µM | . | .
O=C(O/N=C1/CCSc2ccccc21)c1ccc(F)cc1 | - | - | 0.34µM | - | - | -
O=C(Nc1cccc([N+](=O)[O-])c1)c1ccn[nH]1 | - | ? | - | ? | - | ?
O=C(N/N=C/c1ccccc1Br)c1ccc(CSc2cccc3cccnc23)cc1 | - | - | - | 21µM | - | -
O=C(CCc1ccccc1)NC(=S)Nc1cccc(C(=O)O)c1 | ? | 3.2µM | 4.8µM | ? | . | 1.4µM
CCOc1ccc(NC(=O)Nc2cccnc2)cc1 | ? | 3.5µM | 7.6µM | ? | . | ?
Cc1ccc(CCNS(=O)(=O)c2ccc3c(c2)CC(C)N3C(=O)C2CCC2)cc1 (configuration not stated) | . | . | - | . | . | .
Cc1c(/C=N/NC(=O)c2cccs2)c2ccccc2n1Cc1ccccc1Cl | - | - | 8.49µM | - | . | -
O=C(O)[C@H](Cc1ccccc1)NC(=O)N1CCN(c2ccc(F)cc2)CC1 | - | - | - | - | . | -
CCOC(=O)C1CCN(C(=O)Cn2c(-c3cccs3)cc3cc(Cl)ccc32)CC1 | . | . | - | . | . | .
CCCCN(C)Cc1c(O)ccc2c(=O)c(-c3ccccc3OC)coc12 | - | - | - | - | . | -
COc1ccc(CCNS(=O)(=O)c2ccc(Br)s2)cc1 | - | - | ? | ? | . | -
SMILES | ELG1 genotox | Rab9 promoter act | FLuc modulator | ELG1 DNA repair | SMN2 splice up | NPC1 prom act
Cc1cc(C(=O)Nc2sc(C)c(-c3ccc(F)cc3)c2C(N)=O)no1 | ? | 3.2µM | 1.2µM | ? | - | 3.2µM
Cc1cc(C)c(S(=O)(=O)NCc2cn3ccccc3n2)c(C)c1 | - | - | - | - | . | -
CCN1CCN(C(=O)N2CCOCC2)CC1 | - | - | - | - | . | -
COc1ccc(/C=C(\C#N)c2nc3ccccc3c(=O)[nH]2)cc1OC | . | . | - | . | - | .
CCS(=O)(=O)N1CCCc2cc(C(=O)Nc3cccc(C(C)=O)c3)ccc21 | . | . | - | . | . | .
C=CCN(c1ccc(F)cc1)S(=O)(=O)c1cc(C(=O)NC2CCC(O)CC2)ccc1Cl (configuration not stated) | - | - | - | - | . | -
COc1ccc(NC(=O)CCSc2ccc(C)cc2)cc1 | - | - | - | - | - | -
COc1cccc(NS(=O)(=O)c2ccc3[nH]cc(C(=O)NCCc4ccccc4)c(=O)c3c2)c1 | . | . | - | . | - | .
CCN(CC)S(=O)(=O)c1cccc(NC(=O)CC2CCCC2)c1 | - | - | - | ? | . | -
CN(C)c1ccc(/C=N/NC(=O)c2ccn(C)n2)cc1 | ? | 4.47µM | 3.79µM | ? | . | 2.51µM
O=C(Nc1cccc(Cl)c1)c1ccc2nc(Cc3ccccc3)oc2c1 | . | . | - | . | . | .
COc1ccc(/C=C/C(=O)N(C)C2CCCCC2)cc1Br | ? | - | 24µM | ? | ? | -
CC(CC(=O)c1cccs1)CC(=O)c1cccs1 | - | 2.8µM | 21µM | ? | ? | 2.8µM
Cc1ccc(C)c2[nH]c(=O)c(CN(Cc3nnnn3C3CCCCC3)CC3CCCO3)cc12 (configuration not stated) | - | - | - | ? | - | -
COc1ccc(Cc2nc(C(=O)Nc3ccc(OC)cc3)cs2)cc1 | ? | - | 23.9µM | ? | - | -
COc1ccc(/C=N/Nc2nc(C)nc(N)n2)cc1 | - | - | 16.9µM | ? | . | -
C#CCSc1nc2sc3c(c2c(=O)n1C)CCC3 | - | - | - | ? | . | -
CCNC(=O)C(=O)NCC(c1cccs1)S(=O)(=O)c1ccc(C)cc1 (configuration not stated) | - | - | - | - | . | -
COc1cccc(NC(=S)NC(=O)/C=C/c2ccc(F)cc2)c1 | - | - | - | - | . | -
O=C(NCCc1nc2ccccc2[nH]1)c1ccc([N+](=O)[O-])cc1 | - | - | - | - | . | -
COc1ccc(CC(=O)Nc2cccc(-c3ccc4nncn4n3)c2)cc1OC | - | - | - | 7.3µM | - | -
Cc1cc(Nc2ccc(Cl)cc2)n2cnnc2n1 | . | . | - | . | - | .
CC(C)n1nc(C(=O)Nc2nnc(SCc3c(Cl)cccc3Cl)s2)c2ccccc2c1=O | - | - | - | - | - | -
CCCNC(=O)C(Cc1ccccc1)NC(=O)c1cccc([N+](=O)[O-])c1 (configuration not stated) | - | - | - | - | . | -
CC1(C(=O)OCC(=O)Nc2ccccc2Cl)CC1(Cl)Cl (configuration not stated) | - | ? | ? | - | - | -
CCOC(=O)c1csc(NC(=O)C(C)(C)C)n1 | - | - | - | ? | - | -
COc1ccc([C@]23Cc4ccccc4C(O2)c2c(c4ccc(OC)cc4oc2=O)O3)cc1 | . | -[1.84 µM] | 3.09µM | . | . | -[1.84 µM]
CCCC(=O)Nc1cccc(-c2nc3cc(C)c(C)cc3o2)c1C | . | . | 0.269µM | . | ? | .
COC(=O)c1ccc(COc2ccc(-c3nnn(CC(=O)NC(C)(C)C)n3)cc2)cc1 | ? | - | - | - | 14.1µM | -
